Experimental data as given in PubChem BioAssay (NCATS).
Results filed as inconclusive are left out. The source made the active and inactive calls. Calls come from the whole dose curve; as a rule, active = well fitted cell-killing curve with a large enough effect; inconclusive = small, poorly fitted or top-dose-only effect, or effect the other way; inactive = flat fitted curve, though single readings scatter.

Tests used:
Assay in all cases: Primary qHTS to identify gynecologic anti-cancer compounds using libraries of approved drugs and bioactive compounds (AID 1345084); note: nearly all actives have a fitted effect of over 55% in size
Details in all cases: Gynecologic cancer cell panel viability, ATPlite luminescence, 48 h; series mostly up to 57.5 µM
OV90 = tested on: OV90
Method in brief: (§1)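 Measured: luminescence after ATPlite addition (15 min, RT). Exposure: 48 h, 37 C, 5% CO2.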

PA-1 = tested on: PA-1
Method in brief: as §1

SKOV3 = tested on: SKOV3
Method in brief: as §1

Tov-21-G = tested on: Tov-21-G
Method in brief: as §1

Tov112D = tested on: Tov112D
Method in brief: as §1
% is set by controls: 0 for no effect and ±100 for the full control effect.

CS(=O)(=O)c1ccccc1N1CCN(c2nc3c(c(=O)[nH]2)CSCC3)CC1
inactive: Potency (OV90) | Potency (PA-1) | Potency (SKOV3) | Potency (Tov-21-G) | Potency (Tov112D)

CC(=O)OC1CC2C(C)(C)C(=O)C=CC2(C)C2CC(=O)C3=C(CCC3C3=CC(O)OC3=O)C12C (centres undefined)
inactive: Potency (OV90) | Potency (PA-1) | Potency (SKOV3) | Potency (Tov-21-G) | Potency (Tov112D)

COC(=O)[C@]1(C)CCC[C@@]2(C)C(=O)CC[C@H]3C(=O)C=C(CC[C@@H]21)C3O (some centres undefined)
inactive: Potency (OV90) | Potency (PA-1) | Potency (SKOV3) | Potency (Tov-21-G) | Potency (Tov112D)

Cc1oc2nc3c(c(NC(=O)CN4CCCC4=O)c2c1C)CCCC3
inactive: Potency (OV90) | Potency (PA-1) | Potency (SKOV3) | Potency (Tov-21-G)

C=C1CC2C(C)(CCC(=O)O)C(C(C)(C)O)CCC2(C)C2(C(=O)OC)C(=O)C(C)(O)C(=O)C12C (centres undefined)
inactive: Potency (OV90) | Potency (PA-1) | Potency (SKOV3) | Potency (Tov-21-G) | Potency (Tov112D)

C=C1CC[C@@]2(OC1)O[C@H]1CC3[C@@H]4CC=C5C[C@@H](O)C[C@@H](O[C@@H]6OC[C@H](O)[C@H](O)[C@H]6O[C@@H]6O[C@@H](C)[C@H](O)[C@@H](O)[C@H]6O)[C@]5(C)C4CC[C@]3(C)[C@H]1[C@@H]2C (some centres undefined)
inactive: Potency (OV90) | Potency (PA-1) | Potency (SKOV3) | Potency (Tov-21-G) | Potency (Tov112D)

Cc1c(O)cc2c(c1O)COC1(O)CCCOC21 (centres undefined)
inactive: Potency (OV90) | Potency (PA-1) | Potency (SKOV3) | Potency (Tov-21-G) | Potency (Tov112D)

COc1cccc2c1c(O)c(C(=O)N(C)c1ccc(C(F)(F)F)cc1)c(=O)n2C
inactive: Potency (OV90) | Potency (PA-1) | Potency (SKOV3) | Potency (Tov-21-G) | Potency (Tov112D)

NC1=NC2(c3cc(NC(=O)c4ccc(F)cn4)ccc3F)COCC2CS1 (centres undefined)
inactive: Potency (OV90) | Potency (PA-1) | Potency (SKOV3) | Potency (Tov-21-G) | Potency (Tov112D)

O=C(O)CC/C=C\C[C@H]1CO[C@@H](c2ccccc2Cl)O[C@H]1c1ccccc1O
inactive: Potency (OV90) | Potency (PA-1) | Potency (SKOV3) | Potency (Tov-21-G) | Potency (Tov112D)

COC(=O)C1=COC(OC2OC(CO)C(O)C(O)C2O)C2C(C)C(OC(C)=O)C(OC(=O)c3ccccc3)C12 (centres undefined)
inactive: Potency (OV90) | Potency (PA-1) | Potency (SKOV3) | Potency (Tov-21-G) | Potency (Tov112D)

C=C1C[C@@]2(O)O[C@@]3(C[C@H]2C(C)C)[C@@H](C)CC[C@@H]13
inactive: Potency (OV90) | Potency (PA-1) | Potency (SKOV3) | Potency (Tov-21-G) | Potency (Tov112D)

O=C(Nc1ccn(Cc2c(F)cccc2C(F)(F)F)n1)c1c(F)cccc1F
inactive: activity change, negative = cytotoxicity (OV90) 0.656% [at 11.6 µM] | activity change, negative = cytotoxicity (PA-1) 10.8% [at 11.6 µM] | activity change, negative = cytotoxicity (SKOV3) 9.68% [at 11.6 µM] | activity change, negative = cytotoxicity (Tov-21-G) 10.6% [at 11.6 µM] | activity change, negative = cytotoxicity (Tov112D) 3.93% [at 11.6 µM]

O=C(O)CC1(O)C(=O)Nc2ccccc21 (centres undefined)
inactive: Potency (OV90) | Potency (PA-1) | Potency (SKOV3) | Potency (Tov-21-G) | Potency (Tov112D)

O=C(O)CC1CCC(c2ccc(-c3ccc(Nc4ccc(C(F)(F)F)nc4)cn3)cc2)CC1 (centres undefined)
inactive: Potency (OV90) | Potency (PA-1) | Potency (SKOV3) | Potency (Tov-21-G) | Potency (Tov112D)

COC(=O)C1C(O)CCC2CN3CCc4c([nH]c5ccccc45)C3CC21 (centres undefined)
inactive: Potency (OV90) | Potency (PA-1) | Potency (SKOV3) | Potency (Tov-21-G) | Potency (Tov112D)

c1cc(-c2cc(C3CCNCC3)[nH]n2)ccn1
inactive: Potency (OV90) | Potency (PA-1) | Potency (SKOV3) | Potency (Tov-21-G) | Potency (Tov112D)

COc1cc(C2OCC3(O)C(c4ccc(O[C@@H]5O[C@H](CO)[C@@H](O)[C@H](O)[C@H]5O)c(OC)c4)OCC23O)ccc1O (some centres undefined)
inactive: Potency (OV90) | Potency (PA-1) | Potency (SKOV3) | Potency (Tov-21-G) | Potency (Tov112D)

C[C@H](O)C(O)(C(=O)OCc1ccccc1NC(=O)CCC(N)C(=O)O)[C@H](C)O (some centres undefined)
inactive: Potency (OV90) | Potency (PA-1) | Potency (SKOV3) | Potency (Tov-21-G) | Potency (Tov112D)

CC(C)C(NC(=O)c1ccc(O)cc1)C(=O)N1CCCC1C(=O)Nc1c(O)cccc1C(=O)O (centres undefined)
inactive: Potency (OV90) | Potency (PA-1) | Potency (SKOV3) | Potency (Tov-21-G) | Potency (Tov112D)

C=C1C2CCC3CC2(CC(O)C2(O)C1CC(OC1OC(CO)C(O)C(O)C1O)C2(C)C)CC3(C)O (centres undefined)
inactive: Potency (OV90) | Potency (PA-1) | Potency (SKOV3) | Potency (Tov-21-G) | Potency (Tov112D)

COC(=O)[C@@H](NC(=O)[C@H](CC(C)C)NC(=O)N(Cc1ccccc1)C[C@@H](O)[C@H](Cc1ccccc1)NC(=O)OC(C)(C)C)C(C)C
inactive: activity change, negative = cytotoxicity (OV90) -5.58% [at 11.6 µM] | activity change, negative = cytotoxicity (PA-1) 4.66% [at 11.6 µM] | activity change, negative = cytotoxicity (SKOV3) 21.9% [at 11.6 µM] | activity change, negative = cytotoxicity (Tov-21-G) -1.16% [at 11.6 µM] | activity change, negative = cytotoxicity (Tov112D) 11% [at 11.6 µM]

CC(=O)N[C@H]1[C@H](O[C@H]2CC[C@]3(C)C4CC=C5[C@@H]6CC(C)(C)CC[C@]6(C(=O)O)[C@H](O)C[C@@]5(C)[C@]4(C)CC[C@H]3C2(C)C)O[C@H](CO)[C@@H](O)[C@@H]1O (some centres undefined)
inactive: Potency (OV90) | Potency (PA-1) | Potency (SKOV3) | Potency (Tov-21-G) | Potency (Tov112D)
